{
  "source": "paper doi:10.1101/2024.03.05.583629",
  "data": [
    {"target": "pT7_6His-AlfaTag-HOXD13 (human, UniProt P35453 263-343)", "sequence (P35453 263-343)": "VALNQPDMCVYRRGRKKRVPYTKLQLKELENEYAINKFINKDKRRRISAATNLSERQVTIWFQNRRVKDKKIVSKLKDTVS", "test": "PADIT-seq", "conditions": "dsDNA, one strand shown", "units": {"binding signal": "log2FC"}, "values": [
      {"sequence": "CTCGAGGATATCAAGATCTGGCCTCGGCACGCTAAAAGGAACCTCTAGCTAGCCGACTCACTATAGGGATAATCGCCCTGAGCAAAGACC", "binding signal": "-0.127 ± 0.102"},
      {"sequence": "CTCGAGGATATCAAGATCTGGCCTCGGCCCTTTAAAAGGAACCTCTAGCTAGCCGACTCACTATAGGGATAATCGCCCTGAGCAAAGACC", "binding signal": "2.14 ± 0.0827"},
      {"sequence": "CTCGAGGATATCAAGATCTGGCCTCGGCTATTGGGCGGGAACCTCTAGCTAGCCGACTCACTATAGGGATAATCGCCCTGAGCAAAGACC", "binding signal": "-0.163 ± 0.106"},
      {"sequence": "CTCGAGGATATCAAGATCTGGCCTCGGCTCTATAAAAGGAACCTCTAGCTAGCCGACTCACTATAGGGATAATCGCCCTGAGCAAAGACC", "binding signal": "2.9 ± 0.0831"},
      {"sequence": "CTCGAGGATATCAAGATCTGGCCTCGGCACACCACGCGGAACCTCTAGCTAGCCGACTCACTATAGGGATAATCGCCCTGAGCAAAGACC", "binding signal": "-0.837 ± 0.131"},
      {"sequence": "CTCGAGGATATCAAGATCTGGCCTCGGCGTTTTACGGGGAACCTCTAGCTAGCCGACTCACTATAGGGATAATCGCCCTGAGCAAAGACC", "binding signal": "3.16 ± 0.0771"},
      {"sequence": "CTCGAGGATATCAAGATCTGGCCTCGGCATCCTAAAAGGAACCTCTAGCTAGCCGACTCACTATAGGGATAATCGCCCTGAGCAAAGACC", "binding signal": "0.337 ± 0.103"},
      {"sequence": "CTCGAGGATATCAAGATCTGGCCTCGGCGCGTGGTACGGAACCTCTAGCTAGCCGACTCACTATAGGGATAATCGCCCTGAGCAAAGACC", "binding signal": "-0.921 ± 0.116"},
      {"sequence": "CTCGAGGATATCAAGATCTGGCCTCGGCGCTTGGGCGGGAACCTCTAGCTAGCCGACTCACTATAGGGATAATCGCCCTGAGCAAAGACC", "binding signal": "-0.995 ± 0.12"},
      {"sequence": "CTCGAGGATATCAAGATCTGGCCTCGGCCGCCAGCGCGGAACCTCTAGCTAGCCGACTCACTATAGGGATAATCGCCCTGAGCAAAGACC", "binding signal": "-0.898 ± 0.171"},
      {"sequence": "CTCGAGGATATCAAGATCTGGCCTCGGCCTTTTACGCGGAACCTCTAGCTAGCCGACTCACTATAGGGATAATCGCCCTGAGCAAAGACC", "binding signal": "1.9 ± 0.0733"},
      {"sequence": "CTCGAGGATATCAAGATCTGGCCTCGGCTTTTTATCGGGAACCTCTAGCTAGCCGACTCACTATAGGGATAATCGCCCTGAGCAAAGACC", "binding signal": "1.91 ± 0.0856"},
      {"sequence": "CTCGAGGATATCAAGATCTGGCCTCGGCCGCCCAGAAGGAACCTCTAGCTAGCCGACTCACTATAGGGATAATCGCCCTGAGCAAAGACC", "binding signal": "-1.09 ± 0.133"},
      {"sequence": "CTCGAGGATATCAAGATCTGGCCTCGGCAAATGGGCGGGAACCTCTAGCTAGCCGACTCACTATAGGGATAATCGCCCTGAGCAAAGACC", "binding signal": "-0.536 ± 0.104"},
      {"sequence": "CTCGAGGATATCAAGATCTGGCCTCGGCTGTGTAAAAGGAACCTCTAGCTAGCCGACTCACTATAGGGATAATCGCCCTGAGCAAAGACC", "binding signal": "1.46 ± 0.0852"},
      {"sequence": "CTCGAGGATATCAAGATCTGGCCTCGGCCTTTTACGGGGAACCTCTAGCTAGCCGACTCACTATAGGGATAATCGCCCTGAGCAAAGACC", "binding signal": "3.14 ± 0.0784"},
      {"sequence": "CTCGAGGATATCAAGATCTGGCCTCGGCTTTTTAGGCGGAACCTCTAGCTAGCCGACTCACTATAGGGATAATCGCCCTGAGCAAAGACC", "binding signal": "0.0492 ± 0.119"},
      {"sequence": "CTCGAGGATATCAAGATCTGGCCTCGGCAGGTTAAAAGGAACCTCTAGCTAGCCGACTCACTATAGGGATAATCGCCCTGAGCAAAGACC", "binding signal": "0.752 ± 0.0728"},
      {"sequence": "CTCGAGGATATCAAGATCTGGCCTCGGCGCGTGGTAAGGAACCTCTAGCTAGCCGACTCACTATAGGGATAATCGCCCTGAGCAAAGACC", "binding signal": "-0.999 ± 0.124"},
      {"sequence": "CTCGAGGATATCAAGATCTGGCCTCGGCATTTTACTTGGAACCTCTAGCTAGCCGACTCACTATAGGGATAATCGCCCTGAGCAAAGACC", "binding signal": "1.23 ± 0.0944"},
      {"sequence": "CTCGAGGATATCAAGATCTGGCCTCGGCACCATAAAAGGAACCTCTAGCTAGCCGACTCACTATAGGGATAATCGCCCTGAGCAAAGACC", "binding signal": "2.69 ± 0.0753"},
      {"sequence": "CTCGAGGATATCAAGATCTGGCCTCGGCCGCGCCCGCGGAACCTCTAGCTAGCCGACTCACTATAGGGATAATCGCCCTGAGCAAAGACC", "binding signal": "-1.09 ± 0.134"},
      {"sequence": "CTCGAGGATATCAAGATCTGGCCTCGGCTTTTTACCTGGAACCTCTAGCTAGCCGACTCACTATAGGGATAATCGCCCTGAGCAAAGACC", "binding signal": "-0.185 ± 0.138"},
      {"sequence": "CTCGAGGATATCAAGATCTGGCCTCGGCATTTTACGGGGAACCTCTAGCTAGCCGACTCACTATAGGGATAATCGCCCTGAGCAAAGACC", "binding signal": "3.18 ± 0.0854"},
      {"sequence": "CTCGAGGATATCAAGATCTGGCCTCGGCCCCCTAAAAGGAACCTCTAGCTAGCCGACTCACTATAGGGATAATCGCCCTGAGCAAAGACC", "binding signal": "0.578 ± 0.0983"},
      {"sequence": "CTCGAGGATATCAAGATCTGGCCTCGGCATTTTATCTGGAACCTCTAGCTAGCCGACTCACTATAGGGATAATCGCCCTGAGCAAAGACC", "binding signal": "0.909 ± 0.103"},
      {"sequence": "CTCGAGGATATCAAGATCTGGCCTCGGCTAGCTAAAAGGAACCTCTAGCTAGCCGACTCACTATAGGGATAATCGCCCTGAGCAAAGACC", "binding signal": "-0.637 ± 0.145"},
      {"sequence": "CTCGAGGATATCAAGATCTGGCCTCGGCTCACTAAAAGGAACCTCTAGCTAGCCGACTCACTATAGGGATAATCGCCCTGAGCAAAGACC", "binding signal": "0.718 ± 0.11"},
      {"sequence": "CTCGAGGATATCAAGATCTGGCCTCGGCAGAATAAAAGGAACCTCTAGCTAGCCGACTCACTATAGGGATAATCGCCCTGAGCAAAGACC", "binding signal": "0.976 ± 0.0851"},
      {"sequence": "CTCGAGGATATCAAGATCTGGCCTCGGCGATCTAAAAGGAACCTCTAGCTAGCCGACTCACTATAGGGATAATCGCCCTGAGCAAAGACC", "binding signal": "-0.592 ± 0.0883"},
      {"sequence": "CTCGAGGATATCAAGATCTGGCCTCGGCCTTTTAAGAGGAACCTCTAGCTAGCCGACTCACTATAGGGATAATCGCCCTGAGCAAAGACC", "binding signal": "2.52 ± 0.0827"},
      {"sequence": "CTCGAGGATATCAAGATCTGGCCTCGGCGACCCACGCGGAACCTCTAGCTAGCCGACTCACTATAGGGATAATCGCCCTGAGCAAAGACC", "binding signal": "-1.05 ± 0.109"},
      {"sequence": "CTCGAGGATATCAAGATCTGGCCTCGGCATTTTAAGAGGAACCTCTAGCTAGCCGACTCACTATAGGGATAATCGCCCTGAGCAAAGACC", "binding signal": "2.98 ± 0.0964"},
      {"sequence": "CTCGAGGATATCAAGATCTGGCCTCGGCGAATTAAAAGGAACCTCTAGCTAGCCGACTCACTATAGGGATAATCGCCCTGAGCAAAGACC", "binding signal": "1.47 ± 0.0704"},
      {"sequence": "CTCGAGGATATCAAGATCTGGCCTCGGCCGATGGGCGGGAACCTCTAGCTAGCCGACTCACTATAGGGATAATCGCCCTGAGCAAAGACC", "binding signal": "-1.02 ± 0.115"},
      {"sequence": "CTCGAGGATATCAAGATCTGGCCTCGGCGTTTTATGCGGAACCTCTAGCTAGCCGACTCACTATAGGGATAATCGCCCTGAGCAAAGACC", "binding signal": "2.07 ± 0.0741"},
      {"sequence": "CTCGAGGATATCAAGATCTGGCCTCGGCAGTTGGGCGGGAACCTCTAGCTAGCCGACTCACTATAGGGATAATCGCCCTGAGCAAAGACC", "binding signal": "-0.843 ± 0.104"},
      {"sequence": "CTCGAGGATATCAAGATCTGGCCTCGGCGCGATTGCGGGAACCTCTAGCTAGCCGACTCACTATAGGGATAATCGCCCTGAGCAAAGACC", "binding signal": "-0.695 ± 0.114"},
      {"sequence": "CTCGAGGATATCAAGATCTGGCCTCGGCCTTTTAATAGGAACCTCTAGCTAGCCGACTCACTATAGGGATAATCGCCCTGAGCAAAGACC", "binding signal": "2.68 ± 0.0826"}
    ]}
  ]
}
